# Assay results from ChEMBL document CHEMBL2218924, “A broad activity screen in support of a chemogenomic map for kinase signalling research and drug discovery” (Biochem J, 2013).
# Target: Rho-associated protein kinase 1 (Homo sapiens) (UniProt Q13464)
# Conditions: at 1 µM
# Chain of Rho-associated protein kinase 1 (Homo sapiens) (Q13464 2-1354 limits assumed): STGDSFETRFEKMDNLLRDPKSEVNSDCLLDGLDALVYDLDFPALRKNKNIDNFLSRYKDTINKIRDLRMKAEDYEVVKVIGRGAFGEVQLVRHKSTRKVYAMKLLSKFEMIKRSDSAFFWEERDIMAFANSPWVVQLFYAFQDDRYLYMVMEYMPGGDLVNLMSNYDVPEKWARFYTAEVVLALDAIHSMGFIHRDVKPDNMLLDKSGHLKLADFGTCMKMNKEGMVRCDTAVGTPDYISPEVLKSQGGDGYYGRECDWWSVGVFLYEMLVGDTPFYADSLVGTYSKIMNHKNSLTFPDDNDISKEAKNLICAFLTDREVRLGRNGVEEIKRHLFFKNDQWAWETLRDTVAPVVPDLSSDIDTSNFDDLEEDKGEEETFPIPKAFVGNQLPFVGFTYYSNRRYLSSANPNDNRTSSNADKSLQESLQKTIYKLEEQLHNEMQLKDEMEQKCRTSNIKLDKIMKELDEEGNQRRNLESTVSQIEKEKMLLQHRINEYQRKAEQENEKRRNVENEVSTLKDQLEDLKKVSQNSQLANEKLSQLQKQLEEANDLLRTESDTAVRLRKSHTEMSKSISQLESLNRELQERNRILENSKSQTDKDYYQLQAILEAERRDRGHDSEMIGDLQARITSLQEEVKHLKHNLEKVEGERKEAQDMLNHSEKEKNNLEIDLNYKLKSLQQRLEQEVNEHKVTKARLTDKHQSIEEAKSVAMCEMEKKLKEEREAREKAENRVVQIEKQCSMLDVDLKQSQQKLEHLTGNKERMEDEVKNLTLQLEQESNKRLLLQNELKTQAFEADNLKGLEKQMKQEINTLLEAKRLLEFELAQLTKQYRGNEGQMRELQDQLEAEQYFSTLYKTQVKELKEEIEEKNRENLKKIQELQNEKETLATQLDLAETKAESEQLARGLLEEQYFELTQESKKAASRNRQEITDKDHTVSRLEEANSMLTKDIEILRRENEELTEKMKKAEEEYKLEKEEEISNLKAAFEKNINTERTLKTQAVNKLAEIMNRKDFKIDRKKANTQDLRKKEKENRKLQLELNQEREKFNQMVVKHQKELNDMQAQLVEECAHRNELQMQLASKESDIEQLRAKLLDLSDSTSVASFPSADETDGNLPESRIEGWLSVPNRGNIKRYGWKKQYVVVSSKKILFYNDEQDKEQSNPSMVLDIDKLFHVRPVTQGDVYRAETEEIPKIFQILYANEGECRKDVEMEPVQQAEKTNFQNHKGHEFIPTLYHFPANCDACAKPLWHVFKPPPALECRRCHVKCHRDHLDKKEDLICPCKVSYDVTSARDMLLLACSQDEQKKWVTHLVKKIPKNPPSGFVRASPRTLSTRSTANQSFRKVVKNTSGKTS
row,SMILES,residual activity
1,c1cc(-c2cnn3cc(-c4ccc(OCCN5CCCCC5)cc4)cnc23)ccn1,117%
2,COc1cc(OC)c(/C=C2\C(=O)Nc3ccccc32)c(OC)c1,127%
3,CCn1cnc2c(Nc3cccc(Cl)c3)nc(N[C@@H]3CCCC[C@@H]3N)nc21,115%
4,COC(=O)[C@@]1(O)C[C@H]2O[C@]1(C)n1c3ccccc3c3c4c(c5c6ccccc6n2c5c31)C(=O)NC4,50%
5,COc1ccc2c(c1)/C(=C/c1cnc[nH]1)C(=O)N2,123%
6,O=C1Nc2ccc3ncsc3c2/C1=C/c1c[nH]cn1,59%
7,C[S+]([O-])c1ccc(-c2nc(-c3ccc(F)cc3)c(-c3ccncc3)[nH]2)cc1 (stereo not given),70%
8,O=[N+]([O-])/C=C/c1ccc2c(c1)OCO2,109%
9,COc1ccc2c(c[n+](C)c3c4cc5c(cc4ccc23)OCO5)c1OC,110%
10,O=C1c2ccccc2-c2nc3nnnn3nc21,112%
11,CC(C)(C)c1cc(C=C(C#N)C#N)cc(Br)c1O,102%
12,N/C(=N\[N+](=O)[O-])N/N=C\c1ccc(-c2cccc([N+](=O)[O-])c2)o1,134%
13,COc1cc2ncnc(Nc3ccc(OCc4ccccc4)cc3)c2cc1OC,83%
14,O=c1[nH]c2ccccc2n1C1CCN(Cc2ccc(-c3nc4cc5[nH]cnc5cc4nc3-c3ccccc3)cc2)CC1,114%
15,CC(C)[C@H](CO)Nc1nc(Nc2cccc(Cl)c2)c2ncn(C(C)C)c2n1,115%
16,CCc1nc(-c2ccc(OC)cc2)[nH]c1-c1ccncc1,113%

# Target: Rho-associated protein kinase 1 (Homo sapiens) (UniProt Q13464)
# Conditions: at 10 µM
row,SMILES,residual activity
1,COc1cc(OC)c(/C=C2\C(=O)Nc3ccccc32)c(OC)c1,126%
2,CCn1cnc2c(Nc3cccc(Cl)c3)nc(N[C@@H]3CCCC[C@@H]3N)nc21,84%
3,COC(=O)[C@@]1(O)C[C@H]2O[C@]1(C)n1c3ccccc3c3c4c(c5c6ccccc6n2c5c31)C(=O)NC4,12%
4,O=C1NC(=O)c2c1c1c3ccccc3n3c1c1c2c2ccccc2n1C1CCC3O1,95%
5,O=C1Nc2ccc3ncsc3c2/C1=C/c1c[nH]cn1,23%
6,C[S+]([O-])c1ccc(-c2nc(-c3ccc(F)cc3)c(-c3ccncc3)[nH]2)cc1 (stereo not given),74%
7,O=[N+]([O-])/C=C/c1ccc2c(c1)OCO2,109%
8,COc1ccc2c(c[n+](C)c3c4cc5c(cc4ccc23)OCO5)c1OC,120%
9,O=C1c2ccccc2-c2nc3nnnn3nc21,117%
10,CC(C)(C)c1cc(C=C(C#N)C#N)cc(Br)c1O,82%
11,COc1cc2ncnc(Nc3ccc(OCc4ccccc4)cc3)c2cc1OC,96%
12,O=c1[nH]c2ccccc2n1C1CCN(Cc2ccc(-c3nc4cc5[nH]cnc5cc4nc3-c3ccccc3)cc2)CC1,119%
13,CC(C)[C@H](CO)Nc1nc(Nc2cccc(Cl)c2)c2ncn(C(C)C)c2n1,96%
14,CCc1nc(-c2ccc(OC)cc2)[nH]c1-c1ccncc1,106%
